# Tested on: T1, ERK8
# T1 construct: gene MAPK15
# Settings: concentration: 1 μM,replicates: in singlicate; n = 1
# 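Further: KINOMEscan kinase panel screen.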
row,SMILES,%Inh
1,CCN(CC)CCOc1ccc(Nc2ncc3cc(-c4c(Cl)cccc4Cl)c(=O)n(C)c3n2)cc1 [SB-601273],0%
2,Cc1cc(C(=O)Nc2ccc(Oc3ccc4nc(NC(=O)C5CC5)cn4n3)cc2)nn1-c1ccccc1,10%
3,Cl.Oc1cc(-c2nc(-c3ccccc3)[nH]c2-c2ccncc2)ccc1Cl [SB-386023],0%
4,CNC(=O)c1ccccc1Sc1ccc2c(/C=C/c3ccccn3)n[nH]c2c1,4%
5,Cc1ccc2c(-c3ccncc3)c(-c3ccc(F)cc3)nn2c1.Cl [GW461484],0%
6,CN(C)CC(O)COc1ccc(Nc2nccc(-c3cnn4nc(N5CCOCC5)ccc34)n2)cc1 (centres unmarked) [GW767488],98.9%
7,Cl.Cl.Nc1nc(-c2ccc3c(N)n[nH]c3c2)cc(N2CCCC(NC(=O)c3ccccc3)C2)n1 (centres unmarked) [GSK2286775],0%
8,CCn1c(-c2nonc2N)nc2c(C#CC(C)(C)O)nc(OCCN)cc21.Cl.Cl [GSK902056],22%
9,CC(C)Nc1cc(-c2ccc3c(N)n[nH]c3c2)nc(N)n1 [GSK2221681],0%
10,Cl.Cl.NC[C@H](CC1CCCCC1)NC(=O)c1cc(Br)c(-c2ccnc3[nH]ccc23)s1 [GSK1581427],30%
11,Cc1ccc(-n2nc(C(C)(C)C)cc2NC(=O)Nc2ccc(OCCN3CCOCC3)c3ccccc23)cc1 [GW839464],9%
12,Nc1nc(Nc2ccccc2)cc(-c2ccc3c(N)n[nH]c3c2)n1 [GSK2225749],37%
13,C[C@@H]1CCN(C(=O)CC#N)C[C@@H]1N(C)c1ncnc2[nH]ccc12,15%
14,CCN(CC)CCCCNc1ncc2cc(-c3c(Cl)cccc3Cl)c(NC(=O)NC(C)(C)C)nc2n1,5%
15,CC(C)N1C(=O)Cc2cc(Nc3ncc(C(F)(F)F)c(NCc4cccc(S(C)(=O)=O)c4)n3)ccc21,78%
16,Cl.Cl.NC[C@H](Cc1ccc(C(F)(F)F)cc1)NC(=O)c1cc(Br)c(-c2ccnc3[nH]ccc23)s1 [GSK1487252],0%
17,Cc1n[nH]c2ccc(-c3cc(OC[C@@H](N)Cc4ccccc4)cnc3-c3ccoc3)cc12.O=C(O)C(F)(F)F.O=C(O)C(F)(F)F [GSK507358],0%
18,Cc1cc2cn[nH]c2cc1-c1cccc2c(N)c(C(N)=O)nnc12,20%
19,COc1ccc(C[C@@H](CN)NC(=O)c2cc(Br)c(-c3ccnc4[nH]ccc34)s2)cc1.Cl.Cl [GSK1389063],51%
20,O=C(NCCNc1ccnc(NCc2ccc(F)cc2)n1)c1cc2ccccc2s1 [GSK1379944],22%
21,C[C@H]1Oc2cc(cnc2N)-c2c(nn(C)c2C#N)CN(C)C(=O)c2ccc(F)cc21,4%
22,O=C(NCCCN1CCOC1=O)c1cnc(NCc2cc(Cl)ccc2Cl)nc1NC1CCCC1,0%
23,NC(=O)c1cc(-c2ccccc2)cc2c(C3CCNCC3)c[nH]c12 [GSK301362],0%
24,CN(C)CCOc1ccc(-c2cc(-c3c[nH]nc3-c3ccccn3)ccn2)cc1 [GW835314],0%
25,C[C@@H](Oc1cc(-c2cnn(C3CCNCC3)c2)cnc1N)c1c(Cl)ccc(F)c1Cl,0%
26,Cc1occc1-c1nc(N)c(OC[C@@H](N)Cc2c[nH]c3ccccc23)cc1-c1cc2c(C)n[nH]c2cn1 [GSK1660450],96.6%
